The values that follow come from PubChem BioAssay AID624125 (The Scripps Research Institute Molecular Screening Center, 2012).

Structures are written as SMILES. Out of some 360,000 compounds screened, about 2,600 (0.72%) were called active. Only a selection was taken, and actives are over-represented in it overall. Values without a mark were called inactive.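 The calls were made as follows: active = inhibition above its plate's cutoff, the mean inhibition of sample wells plus 3 SD (cut at about 27% in these data); inactive = the rest.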

This test deals with Muscarinic acetylcholine receptor M4 (Homo sapiens) (UniProt P08173). Description: human M4 muscarinic receptor antagonists, primary screen, CHO cells, Fluo-8 calcium fluorescence (AID 624125).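 Also: 0% = acetylcholine EC80 with DMSO and 100% = DMSO without agonist.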 The settings on record: CHO-hM4 cells, ACh EC80, Fluo-8 calcium fluorescence; at 3 µM; hits give high values.
Sequence of Muscarinic acetylcholine receptor M4 (Homo sapiens) (P08173 whole entry, looked up): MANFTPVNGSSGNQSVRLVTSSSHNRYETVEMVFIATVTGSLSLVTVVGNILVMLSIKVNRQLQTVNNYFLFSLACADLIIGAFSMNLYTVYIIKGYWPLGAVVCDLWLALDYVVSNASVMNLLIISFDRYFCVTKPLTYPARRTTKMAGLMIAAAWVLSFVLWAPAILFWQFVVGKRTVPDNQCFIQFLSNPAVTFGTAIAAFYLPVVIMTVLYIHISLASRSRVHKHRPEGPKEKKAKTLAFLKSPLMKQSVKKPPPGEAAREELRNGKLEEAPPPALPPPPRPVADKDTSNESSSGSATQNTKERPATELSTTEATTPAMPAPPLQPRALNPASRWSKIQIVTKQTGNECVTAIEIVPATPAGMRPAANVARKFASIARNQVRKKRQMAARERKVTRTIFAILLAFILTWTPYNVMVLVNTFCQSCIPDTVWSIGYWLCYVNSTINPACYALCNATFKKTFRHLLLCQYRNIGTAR
Regarding `Cc1ccc(-n2c(O)c(C=NCC3CCCO3)c(=O)[nH]c2=O)c(C)c1` (stereo not given), the inhibition (usually the change of the read-out against control, counted positive when it falls) was -11%.
The same measure for `CCCC[N+]1(C)C2CC(OC(=O)C(CO)c3ccccc3)CC1C1OC12` (stereo not given): 90.4% (active); for `O=c1[nH]c2ccccc2n1C1CCN(C(c2ccnc3ccccc23)c2nnnn2Cc2ccccc2)CC1` (stereo not given): 22.4%.
In the case of `CC1CCCN1CCC(C(N)=O)(c1ccccc1)c1ccccc1` (stereo not given), the inhibition was 99% (active).
The figure for `O=[N+]([O-])c1cnc2ccc3ccccc3c2c1` is 9.35%; for `C[C@]12CCCCC1=CC(=O)C1C2CC[C@@]2(C)C1C[C@@H](F)[C@@H]2O` (stereo not given in full) it is -6.29%.
Take `CCOP(=O)(OCC)C(NC(=O)NC)C(N)=O` (stereo not given): the inhibition is 39% (active).
The same measure for `N#CC1=C(N)Oc2c(c(=O)oc3ccccc23)C1c1ccccc1OC(=O)c1cccs1` (stereo not given): 5.46%; for `CN(C)CCCN=Cc1c(O)n(Cc2ccco2)c(=O)[nH]c1=O`: 2.03%.
The figure for `CSCCC(c1nnnn1C(C)(C)C)N1CCC(n2c(=O)[nH]c3ccccc32)CC1` (stereo not given) is 5.14%; for `N#Cc1ccc(Cn2cc(C(=O)c3ccco3)c3ccccc32)cc1` it is 0.92%.
The figure for `CCCCCCCCCCCCn1ccc(=N)cc1` is 71.3% (active); for `COc1ccc(N=Cc2c(O)n(C)c(=O)[nH]c2=O)cc1` it is 1.06%.
`Nc1ccc(C(=O)N/N=C2/CN3CCC2CC3)cc1`: the inhibition was -0.14%.
With `CN1CCN(/N=C/c2c[nH]c3ccccc23)CC1`, the inhibition is -1.55%.
The figure for `CCOP(=O)(OCC)C(NC(=O)c1ccc(C)cc1)C(Cl)(Cl)Cl` (stereo not given) is 9.97%; for `CC1(C)Cc2c(C#N)c(N3CCNCC3)nc(-c3ccco3)c2CS1` it is 5.55%; for `CC[N+]1(C)CCCC(OC(=O)C(O)(c2ccccc2)c2ccccc2)C1` (stereo not given) it is 98.6% (active).
The same measure for `O=C(NCC(c1cccnc1)N1CCN(c2ccccc2)CC1)Oc1ccccc1` (stereo not given): -1.68%; for `Cc1nn(Cc2ccccc2Cl)c(Cl)c1C(=O)OC(C(=O)NC(N)=O)C(C)C` (stereo not given): 1.94%.
The same measure for `CN(C)C(=O)Oc1cc(=O)n2c3c(cccc13)CCC2`: -4.4%.
In the case of `CC1CCCCN1Cc1cccnc1` (stereo not given), the inhibition was 3.46%.
The figure for `CC(C)c1c(CN(C)C(C)Cc2ccccc2)n(C)n(-c2ccccc2)c1=O` (stereo not given) is 66.1% (active); for `CCc1nc2ccccc2c(=O)n1-c1cccc(OC)c1` it is -8.12%.
The figure for `COc1cccc(CN2CCCC(C(=O)c3ccccc3SC)C2)c1O` (stereo not given) is -1.14%; for `CCOC(=O)C(O)(c1ccc(N)c(OC)c1)C(F)(F)F` (stereo not given) it is 1.32%.
The figure for `COC(=O)C(O)(c1ccc(NC(=O)c2ccco2)c(OC)c1)C(F)(F)F` (stereo not given) is 1.51%.
Turning to `COc1cc(-n2c(=S)[nH]c3ccc(C)cc3c2=O)c(Cl)cc1Cl`, the inhibition is 3.21%.
`COC(=O)N(c1ccc(OC)cc1)P1(=S)OCCC(C)O1` (stereo not given): the inhibition is 1.76%.
For `CCCC(C)n1[nH]c(=O)c2c1NC(=O)CSC2c1ccc(OC)c(OC)c1` (stereo not given), the inhibition was -2%.
Consider `CC(=O)N(C1=NCCCS1)c1ccccc1F`, for which the inhibition was -8.11%.
The same measure for `O=c1[nH]c2ccccc2n1C1CCN(C(c2ccccc2)c2nnnn2Cc2ccccc2)CC1` (stereo not given): 27.1% (active); for `Cc1ccc(N(C)C(=O)Oc2cccc3ccc(C)nc23)cc1`: 5.04%.
The figure for `O=C(Cc1ccccc1)N1CCN(C2CCCCCC2)CC1` is 0.63%; for `CCOP(=O)(OCC)C(NC(=O)c1ccc(OC)cc1)C(Cl)(Cl)Cl` (stereo not given) it is 3.05%.
